The panel holds about 83,000 compounds, 20% with a hit somewhere; the sample as a whole holds those more often.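 Single-dose data. Exposure time 48 hours. Values below 10 considered active.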 Active and inactive are the calls of the source.
How the values were obtained:
Test in all cases: NCI-60 one-dose screen, 48 h (100 = growth as untreated, 0 = no growth, -100 = all killed)
Conditions in all cases: 10 µM
NCI-H23 lung = test system: NCI-H23 lung
NCI-H226 lung = test system: NCI-H226 lung
NCI-H322M lung = test system: NCI-H322M lung
HOP-62 NSCLC = test system: HOP-62 NSCLC
NCI-H460 lung = test system: NCI-H460 lung
HOP-92 NSCLC = test system: HOP-92 NSCLC
NCI-H522 lung = test system: NCI-H522 lung
A549/ATCC NSCLC = test system: A549/ATCC NSCLC
786-0 renal = test system: 786-0 renal
COLO 205 colon = test system: COLO 205 colon

Measured: growth

O=C1Nc2ccc(Cl)cc2/C1=C/c1ccc(OCc2ccccn2)cc1
inactive: NCI-H23 lung 62.2% | NCI-H322M lung 64.2% | HOP-62 NSCLC 45.6% | NCI-H460 lung 16% | HOP-92 NSCLC 72.1% | NCI-H522 lung 66% | A549/ATCC NSCLC 64.4% | 786-0 renal 25.7%
active: NCI-H226 lung 1.26%

COc1ccccc1[C@H]1C(C(=O)c2ccc(Cl)cc2)C2(N[C@@H]1c1ccccc1)C(=O)Nc1ccccc12 (stereo partly drawn)
active: NCI-H23 lung -55.3% | NCI-H226 lung -53.2% | HOP-62 NSCLC -21.9% | NCI-H460 lung -27.2% | HOP-92 NSCLC -21.8% | NCI-H522 lung -27.5% | A549/ATCC NSCLC 9.22% | 786-0 renal -15%
inactive: NCI-H322M lung 10.3%

CC(=O)C1=C(C)NC(SCC(=O)Nc2ccc(S(=O)(=O)Nc3cc(C)on3)cc2)=NC1c1ccccc1 (stereo not drawn)
inactive: NCI-H23 lung 102% | NCI-H226 lung 117% | NCI-H322M lung 102% | HOP-62 NSCLC 105% | NCI-H460 lung 98.3% | HOP-92 NSCLC 132% | NCI-H522 lung 100% | A549/ATCC NSCLC 99.1% | 786-0 renal 102%

Cc1ccc(C(=O)Nc2ccc(-n3c(C)nc4c(cnn4-c4ccccc4)c3=O)cc2)cc1
inactive: NCI-H23 lung 53.6% | NCI-H226 lung 54.8% | NCI-H322M lung 87.3% | HOP-62 NSCLC 78.8% | NCI-H460 lung 75.4% | HOP-92 NSCLC 93.3% | NCI-H522 lung 71.2% | A549/ATCC NSCLC 65.8% | 786-0 renal 86.1%

COc1cc(/C=N/NC(=O)c2ccc3nc(-c4ccc(Cl)cc4)[nH]c3c2)cc(OC)c1OC
active: NCI-H23 lung -68.4% | NCI-H226 lung -50.5% | NCI-H322M lung 3.86% | HOP-62 NSCLC -77.5% | NCI-H460 lung -34.8% | HOP-92 NSCLC -64.5% | NCI-H522 lung -44.2% | 786-0 renal -4.1%
inactive: A549/ATCC NSCLC 29.2%

O=C(Nc1ccncc1)c1ccc(-n2c(=O)[nH]c3ccccc3c2=O)cc1
inactive: NCI-H23 lung 80.1% | NCI-H226 lung 87.4% | NCI-H322M lung 97.6% | HOP-62 NSCLC 99% | NCI-H460 lung 110% | HOP-92 NSCLC 77.1% | NCI-H522 lung 84.9% | A549/ATCC NSCLC 106% | 786-0 renal 94.2%

O=C1Nc2ccc(Cl)cc2/C1=C/c1cccc(OCc2ccccc2)c1
inactive: NCI-H23 lung 31% | NCI-H226 lung 17.2% | NCI-H322M lung 44.6% | HOP-62 NSCLC 32.9% | NCI-H460 lung 13.5% | HOP-92 NSCLC 16.5% | NCI-H522 lung 35.9% | A549/ATCC NSCLC 43.2% | 786-0 renal 40.5%

CCCCSc1nc(Nc2ccc(/C(C)=N/NC(N)=S)cc2)c(C#N)c(-c2ccccc2)n1
inactive: NCI-H23 lung 23.7% | NCI-H322M lung 59% | HOP-62 NSCLC 41.1% | NCI-H460 lung 12.1% | NCI-H522 lung 39.6% | A549/ATCC NSCLC 12.8% | COLO 205 colon 59.6%
active: NCI-H226 lung 4.29% | HOP-92 NSCLC -19.7% | 786-0 renal 3.01%

CN1CCCN(Cc2ccc(C(=O)Nc3cccc(Nc4ccc5cc(O)ccc5n4)c3)cc2C(F)(F)F)CC1
active: 786-0 renal 8.41%
inactive: NCI-H23 lung 68.8% | NCI-H226 lung 103% | NCI-H322M lung 89.1% | HOP-62 NSCLC 95.9% | NCI-H460 lung 27.7% | HOP-92 NSCLC 53.3% | NCI-H522 lung 80.3% | A549/ATCC NSCLC 64.7% | COLO 205 colon 63.2%

COc1ccc(C(=O)/C=C/c2ccc(Cl)c(C(F)(F)F)c2)cc1S(N)(=O)=O
active: NCI-H23 lung -86.5% | NCI-H226 lung -95.3% | NCI-H322M lung -100% | HOP-62 NSCLC -84% | NCI-H460 lung -79.2% | HOP-92 NSCLC -68.8% | NCI-H522 lung -83.2% | A549/ATCC NSCLC -78.1% | 786-0 renal -85.6% | COLO 205 colon -71.5%

Cc1ccc(/C(N)=N/c2sc(-c3ccccc3)nc2-c2ccccc2)cc1
inactive: NCI-H23 lung 83.1% | NCI-H226 lung 94.3% | NCI-H322M lung 90.2% | HOP-62 NSCLC 101% | NCI-H460 lung 76.5% | HOP-92 NSCLC 90.2% | NCI-H522 lung 83% | A549/ATCC NSCLC 80.4% | 786-0 renal 76.7% | COLO 205 colon 91.1%

COc1ccc2nc(Nc3cccc(NC(=O)c4ccc(CN5CCN(C)CC5)c(C(F)(F)F)c4)c3)ccc2c1
active: NCI-H23 lung -94.9% | NCI-H226 lung -46.9% | NCI-H322M lung -64% | HOP-62 NSCLC -77.6% | NCI-H460 lung -84.5% | HOP-92 NSCLC -57% | NCI-H522 lung -85.7% | A549/ATCC NSCLC -54.7% | 786-0 renal -55.3% | COLO 205 colon -90.3%

O=C1c2ccccc2C(=O)c2c1c(C(=O)c1ccc(Cl)cc1)n1c2ccc2c3ccccc3ccc21
inactive: NCI-H23 lung 96% | NCI-H226 lung 103% | NCI-H322M lung 113% | HOP-62 NSCLC 92.5% | NCI-H460 lung 109% | HOP-92 NSCLC 98.6% | NCI-H522 lung 93.5% | A549/ATCC NSCLC 102% | 786-0 renal 110% | COLO 205 colon 128%

CONC[C@]1(C)C=C2C(=O)[C@](C)(O)C3(CC3)C(C)=C2[C@H]1O
active: NCI-H23 lung -82.6% | NCI-H226 lung -26.7% | NCI-H322M lung -9.89% | HOP-62 NSCLC -21.7% | NCI-H460 lung -24.4% | HOP-92 NSCLC -16.6% | NCI-H522 lung -71.1% | A549/ATCC NSCLC 5.7% | 786-0 renal 5.71% | COLO 205 colon -79.1%

COc1ccc(CCN2C(=O)/C(=C/c3csc(C#N)n3)SC2=S)cc1OC
active: HOP-92 NSCLC -5.19% | NCI-H522 lung -66.7% | COLO 205 colon -27.5%
inactive: NCI-H23 lung 38.5% | NCI-H226 lung 100% | NCI-H322M lung 101% | HOP-62 NSCLC 111% | NCI-H460 lung 98.4% | A549/ATCC NSCLC 95% | 786-0 renal 21.1%

CN1CCN(c2ccc(C(=O)/C=C/c3ccc(C#N)cc3)cc2)CC1
inactive: NCI-H23 lung 76.5% | NCI-H226 lung 80.7% | NCI-H322M lung 94.2% | HOP-62 NSCLC 89.1% | NCI-H460 lung 97.1% | HOP-92 NSCLC 77.2% | NCI-H522 lung 81.5% | A549/ATCC NSCLC 76.3% | 786-0 renal 73.5% | COLO 205 colon 87.4%

Nc1nnc(-c2c[nH]c3ccc(F)cc23)c(-c2c[nH]c3ncccc23)n1
inactive: NCI-H23 lung 86.6% | NCI-H226 lung 57.9% | NCI-H322M lung 61.1% | HOP-62 NSCLC 57.4% | NCI-H460 lung 50.3% | HOP-92 NSCLC 81.8% | NCI-H522 lung 52.7% | A549/ATCC NSCLC 74% | 786-0 renal 44% | COLO 205 colon 71.8%

Cc1ccn2c(C(=O)c3ccccc3)cc(-c3cc(-c4ccc(N(C)C)cc4)c(C#N)c(N)n3)c2c1
inactive: NCI-H23 lung 46.1% | NCI-H226 lung 16.7% | NCI-H322M lung 75.1% | HOP-62 NSCLC 53.1% | NCI-H460 lung 56% | HOP-92 NSCLC 23.6% | NCI-H522 lung 79.4% | A549/ATCC NSCLC 45.9% | 786-0 renal 21% | COLO 205 colon 66.2%

O=c1[nH]c2ccccc2cc1CSc1ccc(Nc2nccc(-c3ccc4c(c3)OCO4)n2)cc1
inactive: NCI-H23 lung 86.1% | NCI-H226 lung 74% | NCI-H322M lung 97.7% | HOP-62 NSCLC 84% | NCI-H460 lung 83.1% | HOP-92 NSCLC 78.6% | NCI-H522 lung 96.9% | A549/ATCC NSCLC 76.7% | 786-0 renal 84.7% | COLO 205 colon 71.6%

O=C(Nc1ccccc1)Nc1nc2ccccc2s1
inactive: NCI-H23 lung 78.5% | NCI-H226 lung 72.1% | NCI-H322M lung 84.4% | HOP-62 NSCLC 77.2% | NCI-H460 lung 95.3% | HOP-92 NSCLC 77.8% | NCI-H522 lung 72.3% | A549/ATCC NSCLC 89.5% | 786-0 renal 102% | COLO 205 colon 50.8%

Nc1nc(Nc2ccccc2)nn1Cc1c(Cl)cccc1Cl
inactive: NCI-H23 lung 34.1% | NCI-H226 lung 30.4% | NCI-H322M lung 51.8% | HOP-62 NSCLC 60.6% | NCI-H460 lung 24.8% | NCI-H522 lung 21.1% | A549/ATCC NSCLC 43.1% | 786-0 renal 27.8% | COLO 205 colon 33.2%
active: HOP-92 NSCLC -17.4%

CCOc1ccc(/C=N/NC(=O)Cn2nc(Cc3ccccc3)c3onc(C)c3c2=O)cc1
active: NCI-H226 lung -19.3% | HOP-62 NSCLC -39.3% | HOP-92 NSCLC -45.9% | 786-0 renal -51.9%
inactive: NCI-H23 lung 37.4% | NCI-H322M lung 50.5% | NCI-H460 lung 16.7% | NCI-H522 lung 11.4% | A549/ATCC NSCLC 11.6% | COLO 205 colon 29.2%

O=c1c2ccccc2nc(COc2ccccc2)n1/N=C/c1ccc(N2CCCC2)cc1
inactive: NCI-H23 lung 85% | NCI-H226 lung 105% | NCI-H322M lung 91.2% | HOP-62 NSCLC 108% | NCI-H460 lung 105% | HOP-92 NSCLC 75.5% | NCI-H522 lung 81.7% | A549/ATCC NSCLC 92.2% | 786-0 renal 92.8% | COLO 205 colon 142%

CC(=O)Nc1ccc(-c2cn(-c3cccc(C(=O)Nc4cccc(OC(F)(F)F)c4)c3)nn2)cn1
inactive: NCI-H23 lung 87% | NCI-H226 lung 106% | NCI-H322M lung 114% | HOP-62 NSCLC 97.7% | NCI-H460 lung 47.4% | HOP-92 NSCLC 122% | NCI-H522 lung 88.5% | A549/ATCC NSCLC 86.3% | 786-0 renal 115% | COLO 205 colon 111%

CCC(C)S(=O)(=O)c1oc(-c2ccc(C)cc2)nc1S(=O)(=O)c1ccccc1 (stereo not drawn)
active: NCI-H23 lung -86.8% | NCI-H226 lung -10.3% | NCI-H460 lung -13.9% | HOP-92 NSCLC -74.6% | NCI-H522 lung -98.7% | 786-0 renal -48.8% | COLO 205 colon -85.5%
inactive: NCI-H322M lung 65.1% | HOP-62 NSCLC 28.7% | A549/ATCC NSCLC 35.9%

CC1(C)CC[C@]2(C(=O)Nc3ccccc3)CC[C@]3(C)C(=CC[C@@H]4[C@@]5(C)CC[C@H](N)C(C)(C)[C@@H]5CC[C@]43C)[C@H]2C1
active: NCI-H460 lung -30.2% | COLO 205 colon -36.4%
inactive: NCI-H23 lung 68.8% | NCI-H226 lung 88.3% | NCI-H322M lung 105% | HOP-62 NSCLC 103% | HOP-92 NSCLC 70.2% | NCI-H522 lung 82.9% | A549/ATCC NSCLC 74.4% | 786-0 renal 65.3%

COc1cc(NC(=O)CSc2nnc(-c3ccc4nc(-c5ccc(Cl)cc5)[nH]c4c3)o2)cc(OC)c1OC
inactive: NCI-H23 lung 40.3% | NCI-H226 lung 38.7% | NCI-H322M lung 90.8% | HOP-62 NSCLC 89.7% | NCI-H460 lung 67.2% | HOP-92 NSCLC 128% | NCI-H522 lung 45.1% | A549/ATCC NSCLC 90.4% | 786-0 renal 78.3% | COLO 205 colon 82.4%
